This is an account of results in PubChem BioAssay AID1220 (Sanford-Burnham Center for Chemical Genomics, 2008).

Screen size: about 190,000 compounds; about 1,300 (0.68%) were called active. Many of the other results were omitted from the sample, so actives are more common in it than they were. A number with no mark means an inactive call. Cut-off read from the data, not from the text of the source: active = inhibition above about 50%; inactive = the rest.

The target of this assay is Mannose-6-phosphate isomerase (Homo sapiens) (UniProt P34949). The assay is described as follows: MPI inhibition at elevated mannose 6-phosphate – biochemical, fluorescence intensity, high mannose 6-phosphate, primary screen (AID 1220). Conditions: recombinant PMI enzyme, coupled fluorescence intensity; at 20 µM; active compounds read high.
Chain of Mannose-6-phosphate isomerase (Homo sapiens) (P34949 whole entry, looked up): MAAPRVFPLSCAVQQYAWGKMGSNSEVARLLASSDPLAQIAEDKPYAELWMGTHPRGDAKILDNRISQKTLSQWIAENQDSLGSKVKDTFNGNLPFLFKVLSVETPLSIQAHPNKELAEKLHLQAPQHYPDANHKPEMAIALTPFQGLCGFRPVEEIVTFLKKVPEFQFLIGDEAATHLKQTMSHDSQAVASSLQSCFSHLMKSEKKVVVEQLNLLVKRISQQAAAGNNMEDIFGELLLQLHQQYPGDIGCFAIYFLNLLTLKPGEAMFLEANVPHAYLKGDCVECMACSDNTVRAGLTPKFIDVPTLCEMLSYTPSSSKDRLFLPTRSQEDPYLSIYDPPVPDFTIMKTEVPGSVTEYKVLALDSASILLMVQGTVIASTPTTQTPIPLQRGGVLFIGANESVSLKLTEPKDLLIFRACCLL
As to `Cc1ccc(OCC(=O)N/N=C\c2cn(Cc3ccccc3)c3ccccc23)cc1C`, the inhibition (as a rule, the drop in the measured response relative to a control, in per cent) is 2.4%.

As to `O=C1CSC(c2cccc(Cl)c2Cl)N1c1ccccn1` (stereo not drawn), the inhibition was 12.3%.

As to `O=C(NCc1ccccc1)C1=C[C@@H](c2ccc(Br)cc2)C[C@@H](OCc2ccc(CO)cc2)O1`, the inhibition was 55.2% (active).

As to `COc1ccccc1NCCC(=O)OCC(=O)Nc1ccc(Cl)cn1`, the inhibition is 50.3% (active).

On to `c1cc2c3c(cccc3c1)C(N1CCCCCC1)=N2`, for which the inhibition was 12.7%.

Take `Cc1cc(N=Cc2cc(Br)ccc2O)no1`: the inhibition is -9.4%.

In the case of `NC(=S)Nc1cc2ccccc2c2ccccc12`, the inhibition is 65.4% (active).

In the case of `COC(=O)c1cc(=O)n(Cc2cccs2)c(=Nc2ccc(F)cc2)s1`, the inhibition was -2%.

Consider `CCOc1cc(-c2cc(N)n[nH]2)cc(OCC)c1OCC`, for which the inhibition was 61.2% (active).

With `CN(C)S(=O)(=O)c1ccc(Cl)c(NC(=O)CSc2nc3ccccc3c(=O)n2CCCN2CCOCC2)c1`, the inhibition is 4.7%.

Turning to `Cc1ccc(Oc2c(F)c(F)nc(N3CCCC3)c2F)cc1`, the inhibition was 32.2%.

`C=CCNC(=S)Nc1cccc(N)c1`: the inhibition was 57.6% (active).

Turning to `CCC(=O)Nc1ccc(NC(=S)NC(=O)Cc2ccccc2)cc1`, the inhibition was 6%.

In the case of `O=C(Nc1ccc(Cl)cn1)c1ccc(-c2cc(Cl)ccc2Cl)o1`, the inhibition was -2.7%.

Regarding `CCN1C(=O)c2cccc3c(NC(=O)c4ccccc4)ccc1c23`, the inhibition is 27.7%.

`Cc1nc2ccc(NC(=O)N3CCCCC3)cc2nc1C`: the inhibition is 21.5%.

Take `FC(F)Oc1ccc(/C=N/c2c(-c3ccc(OC(F)F)cc3)nc3n2CCS3)cc1`: the inhibition is 1.9%.

Turning to `CCOc1ccc(C(=O)CCNC(Cc2cnc[nH]2)C(=O)O)cc1` (stereo not drawn), the inhibition was 3.4%.

With `O=C(/C=C/c1ccccc1)NC1CCS(=O)(=O)C1` (stereo not drawn), the inhibition was -10.3%.

`O=C(Oc1ccc2ccc(=O)oc2c1)C1CCCCC1`: the inhibition is -2.5%.

For the compound `COc1ccc(-c2csc(/C(C#N)=C\c3ccc(OC)c([N+](=O)[O-])c3)n2)cc1`, the inhibition was 3.4%.

`Cc1ccc(NC(=S)N(Cc2ccco2)C2CCN(C(C)C)CC2)cc1`: the inhibition is -8.2%.

With `CCCCC(=O)Nc1ccc(NC(=O)c2cc(OC)c(OC)c(OC)c2)cn1`, the inhibition is 3.2%.

For `O=C(NCC1CCCO1)c1coc2nc3ccccc3nc12` (stereo not drawn), the inhibition was -9.5%.

In the case of `COC(=O)c1c(O)c2c([nH]c1=O)CCCC2`, the inhibition is -0.6%.

With `COc1cc(Br)c(S(=O)(=O)Nc2c(C)n(C)n(-c3ccccc3)c2=O)cc1OC`, the inhibition was -1.6%.

As for `COc1ccc(N2CC(NC(=O)NCC(C)C)CC2=O)cc1` (stereo not drawn), the inhibition is 7.2%.

As for `CCCCn1c2nc3ccccc3nc2c2c(=O)n(C(C)CC)cnc21` (stereo not drawn), the inhibition is 53.2% (active).

Take `COc1cc(C2C(C#N)=C(C)NC3=C2C(=O)CC(C)(C)C3)ccc1O` (stereo not drawn): the inhibition is 3.8%.

As to `O=[N+]([O-])c1ccccc1S(=O)(=O)N1CCN(Cc2cc3c(cc2O)OCO3)CC1`, the inhibition was 59.2% (active).

`CC(C)CCC(C)N=Cc1c(O)n(Cc2ccccc2)c(=O)c2ccccc12` (stereo not drawn): the inhibition was 6.3%.

As for `CC(C)n1nnnc1SCC(=O)NCc1ccc2c(c1)OCO2`, the inhibition was -4.5%.

Turning to `O=C(O)c1cccc(N2C(=O)c3cccc(Oc4ccc(Cl)cc4)c3C2=O)c1`, the inhibition is -8.6%.

As to `COc1ccc(-c2nc(S(=O)(=O)c3ccccc3)c(N3CCOCC3)o2)cc1`, the inhibition is 3.3%.

As to `CCOc1ccc(NC(=O)c2ccc(NC(=S)NC3CCCCC3)cc2)cc1`, the inhibition is 52.6% (active).

For `CN1CCN(c2ccccc2NC(=O)c2sc3ccccc3c2Cl)CC1`, the inhibition is 62.3% (active).

For `COC(=O)c1ccc(CSc2nnc(-c3ccc4c(c3)OCO4)n2-c2ccccc2)o1`, the inhibition was -8.3%.

For the compound `COC(=O)CN1C(=O)C2(C(C#N)=C(N)Oc3cc(C)oc(=O)c32)c2ccccc21` (stereo not drawn), the inhibition was 7.9%.

With `CNC(=O)c1[nH]cnc1C(=O)N[C@@H](Cc1ccccc1)C(=O)OC(C)(C)C`, the inhibition was 2.7%.

With `CCOC(=O)Cc1csc(NC(=O)CSc2nnc(Cc3csc(N)n3)n2C)n1`, the inhibition is 14.4%.

Regarding `COc1ccc(C(=O)CN(Cc2ccccc2)C2=NCCS2)cc1`, the inhibition was -4.2%.

With `Nc1nc(-c2ccccc2)c(-c2ccccc2)s1`, the inhibition is -7.6%.

For `Cc1ccc(N2C(N)=C(C#N)C(c3cccnc3)C3=C2CCCC3=O)cc1` (stereo not drawn), the inhibition was 47.7%.

With `COCCNC(=O)C(C(=O)c1ccc(F)cc1)n1cc(C)ccc1=O` (stereo not drawn), the inhibition is 19.5%.

For `CC(C)(C)NCCCCOc1ccc(F)cc1`, the inhibition is 4.1%.

As for `Cc1ccc2[nH]c(=O)c(-c3nc4c(C)cccn4c3NCc3ccco3)cc2c1`, the inhibition was 55.2% (active).

Consider `COc1cccc(CNc2ccc(N3CCC(C)CC3)cc2)c1OC`, for which the inhibition was 63.1% (active).

On to `CCOC(=O)/C(=N\O)C1=NC(C)(C)Cc2ccccc21`, for which the inhibition is -11.3%.

Take `COc1cc(-c2ccc(NC(=O)CN3CCC(C)CC3)c(OC)c2)ccc1NC(=O)CN1CCC(C)CC1`: the inhibition is 21%.

Regarding `O=C(CSCc1ccccc1)N1CCN(Cc2ccc3c(c2)OCO3)CC1`, the inhibition was 9.8%.

Turning to `O=C(CCNC(=O)c1ccccc1)Oc1ccc([N+](=O)[O-])cc1`, the inhibition is -10.4%.

On to `CCOC(=O)c1c(C)n(C)c2ccc(O)c(CN3CCCCC3)c12`, for which the inhibition was 8.7%.

With `CCCCN1C(=O)Cc2c1nc(N)c1c(N)nc(N(CCC)CCC)c(C#N)c21`, the inhibition was 56% (active).

On to `CC(=O)N1CCN(CC(=O)Nc2cc(S(=O)(=O)N3CCOCC3)ccc2C)CC1`, for which the inhibition was 2%.

Regarding `CCc1oc(C(=O)O)cc1CN(CC)CC`, the inhibition was 10.9%.

On to `O=C(NCC1OCCCN1S(=O)(=O)c1cc(F)ccc1F)C(=O)NC1CCCCC1` (stereo not drawn), for which the inhibition was -0.8%.

In the case of `CCN(C(=O)CN1CCN(c2ccc(OC)cc2)CC1)c1c(N)n(Cc2ccccc2)c(=O)[nH]c1=O`, the inhibition was 2.4%.

As to `CC(C)C(=O)NC(=S)Nc1ccc(S(=O)(=O)NC(C)(C)C)cc1`, the inhibition is -1.7%.

As for `COc1c(C)cccc1C(=O)NC(=S)Nc1ccc2c(c1)Cc1ccccc1-2`, the inhibition was 8.2%.

With `Cc1ccc(CCNC(=O)C2CCCN(C(=O)N(C)C)C2)cc1` (stereo not drawn), the inhibition is -6.4%.

Regarding `Cc1cc(NC(=O)c2ccccc2)n(-c2nc3ccccc3[nH]2)n1`, the inhibition is 59.2% (active).

Regarding `O=C1COc2ccc3ccccc3c2CN1`, the inhibition was -0.8%.

In the case of `COc1cc(/C=C(/C#N)c2nc3ccccc3c(=O)[nH]2)ccc1O`, the inhibition is 13.6%.
